Laboratory results as given in PubChem BioAssay (NCI).
Compounds without any hit were thinned out: in the full panel of roughly 83,000, 20% have a hit.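 The test compound was applied at a single concentration to cells in 96-well plates for 48 hours, and percent growth was recorded.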 A number with no mark means an inactive call. The source made the active and inactive calls. The calls were made as follows: active = growth percent below 10; inactive = the rest.

system: SF-268 CNS; test: NCI-60 one-dose screen, 48 h (100 = growth as untreated, 0 = no growth, -100 = all killed); settings: 10 µM unless noted

Compound | growth
C=C(C)[C@@H]1CC[C@]2(C(=O)NCCCN(CCC#N)CCC#N)CC[C@]3(C)[C@H](CC[C@@H]4[C@@]5(C)CCC(=O)C(C)(C)[C@@H]5CC[C@]43C)[C@@H]12 | 99.2%
O=C(CN1C(=O)S/C(=C\c2ccccc2)C1=O)Nc1ccc(C(=O)/C=C/c2cc3ccccc3nc2Cl)cc1 | 81.8%
N#Cc1c(-c2cccs2)cc(-c2cnccn2)nc1SCC(=O)NNC(=S)Nc1ccc(F)cc1 | 106%
CN1CCN(c2nc(-c3cnc4ccccc4n3)cc3ccccc23)CC1 | 71.1%
Cc1cc(O)c(=O)cc2c1C[C@H]1CC(C)(C)/C=C/C[C@]3(C)Oc4cc(=O)c(O)cc(C)c4C[C@H]3C[C@H](O)[C@@]1(C)O2 | 16.6%
CC(C)=CCC[C@](C)(O)[C@H]1CC[C@]2(C)[C@@H]1CC[C@@H]1[C@@]3(C)CCC(NC(=O)c4ccccc4C(=O)O)C(C)(C)[C@@H]3CC[C@]12C (some centres not stated) | 95.3%
CN1CCN(c2ccc3c(C(N)=O)c(NC(=O)c4ccc(C(C)(C)C)cc4)sc3c2)CC1 | 97.6%
COc1ccc(-c2nc(SCC(C)C)nc(N/N=C\c3cccc([N+](=O)[O-])c3)c2C#N)cc1 | 43.6%
Cc1cc(F)cc(NS(=O)(=O)c2ccc(-c3cnc(C4CC4)o3)cc2)c1 | 63.6%
C/C(=N\NC(=O)CSc1nc2sc3c(c2c(=O)n1-c1ccccc1)CCC(C)C3)c1ccc(Cl)cc1 (configuration not stated) | 23.8%
COc1ccc(NC(=O)[C@H](C)N)cc1C(=O)Nc1cccc(-c2cc(=O)c3c(OC)c(OC)c(OC)cc3o2)c1 | 66.6%
CC[C@H](C)[C@H]1NC(=O)[C@@H]([C@H](O)C(C)C)NC(=O)[C@@H](C)N(C)C(=O)[C@H](C)N(C)C(=O)[C@H](CC(C)C)NC(=O)[C@H](CC(C)C)N(C)C(=O)[C@H](C)N(C)C1=O | 4.57% (active)
IP(CCCSc1n(Cc2ccc3ccccc3c2)c(-c2ccccc2)c(-c2ccccc2)[n+]1Cc1ccc2ccccc2c1)(c1ccccc1)(c1ccccc1)c1ccccc1 | 23.8%
N/C(=N\OC(=O)CSc1nc2ccccc2s1)c1ccc(Cl)cc1 | 96.2%
CC(=O)NC(C)(C)C(=O)N[C@@H](C)C(=O)NC(C)(C)C(=O)N[C@@H](C)C(=O)NC(C)(C)C(=O)N[C@@H](C)C(=O)N[C@@H](CCC(N)=O)C(=O)NC(C)(C)C(=O)N[C@H](C(=O)NC(C)(C)C(=O)NCC(=O)N[C@@H](CC(C)C)C(=O)NC(C)(C)C(=O)N1CCC[C@H]1C(=O)N[C@H](C(=O)NC(C)(C)C(=O)NC(C)(C)C(=O)N[C@@H](CCC(N)=O)C(=O)N[C@@H](CCC(N)=O)C(=O)N[C@H](CO)CC1CCCCC1)C(C)C)C(C)C | 46.9% [5 µM]
CCOC(=O)C1=C(C)Nc2nnc(Nc3ccccc3)n2C1c1ccccc1 (configuration not stated) | 81.9%
COc1cc(OC)c(S(N)(=O)=O)cc1C(=O)/C=C/c1ccccc1 | 38.3%
CCOC(=O)/C(F)=C/C1CC1C1CCCCC1 (configuration not stated) | 102%

system: SF-295 CNS; test: as above; settings: 10 µM unless noted

Compound | growth
CC(=O)Oc1ccc(CCN2C(=O)CSC2=S)cc1 | 103%
COc1cc(/C=N/n2cnc3oc(-c4ccccc4)cc3c2=N)cc(CN2CCOCC2)c1O | 68.1%
CCOC(=O)/C=c1\sc2n(c1=O)C1C(NN=2)N(CC)C(=O)N1CC (configuration not stated) | 46%
CN(C)c1ccc(/C=N/Nc2nc(N/N=C/c3ccc(N(C)C)cc3)nc(N3CCOCC3)n2)cc1 | 13.8%
COc1cc2oc(-c3cccc(NC(=O)c4cc(NC(=O)[C@H](C)NC(=O)OC(C)(C)C)ccc4C)c3)cc(=O)c2c(OC)c1OC | 65.5%
CN1CCN(Cc2ccc(NC(=O)c3cncc(C#Cc4cnc5ccc(NC6CCOCC6)nn45)c3)cc2C(F)(F)F)CC1 | -85.2% (active)
O=C(Nc1ccc(Cl)cc1)Nc1nc2ccc([N+](=O)[O-])cc2s1 | -57.9% (active)
CCCCCCNC(=O)Oc1ccc(/C(=C(/C)c2ccc(OC)cc2)c2ccc(OCCN3CCCC3)cc2)cc1 | 46.8%
O=c1c2ccccc2nc(COc2ccccc2)n1/N=C/C=C/c1ccccc1 | 102%
CCCCCc1ccc(S(=O)(=O)N(C(C)=O)c2cccc(-c3csc(N(CCN4CCN(C)CC4)C(C)=O)n3)c2)cc1 | -68.1% (active)
O=C(NNc1nc2cc(F)c(F)cc2n2cccc12)c1ccncn1 | 15.9%
O=C(CCCCCCN1CC(=O)N2[C@@H](c3cccc(Cl)c3)c3[nH]c4ccccc4c3C[C@H]2C1=O)NO | 52%
O=C(/C=C/c1cn(-c2ccccc2)nc1-c1ccc(Cl)cc1)c1cc2ccccc2oc1=O | 48%
COc1cc(/C=C/C(=O)c2ccc(NC(=O)COc3cccc4cccnc34)cc2)cc(OC)c1OC | 90.8%
O=C(Nc1cccc(Cl)c1)Nc1nc2ccc([N+](=O)[O-])cc2s1 | -68.9% (active)
O=C(NNc1nc2cc(F)cc(F)c2n2cccc12)c1ccncn1 | 15.1%
C[C@H]1[C@H](C)CC[C@]2(COC(=O)c3cccnc3)CC[C@]3(C)C(=CC[C@@H]4[C@@]5(C)CCCNC(C)(C)[C@@H]5CC[C@]43C)[C@H]12 | 73.3%
CN1CCN(c2ccc(NC(=O)Nc3ccc4c(ccn4-c4cccc(C(N)=O)n4)c3)cc2C(F)(F)F)CC1 | -54.7% (active)
COc1ccc(OC)c([C@H]2c3[nH]c4ccccc4c3C[C@H]3C(=O)N(CCCCCCC(=O)NO)CC(=O)N23)c1 | 94.7%
CS(=O)c1nccc(-c2c(-c3ccc(F)c(OCc4ccccc4)c3)nc3sccn23)n1 (configuration not stated) | 101%

Compound | growth
CC(=O)NC(C)(C)C(=O)N1CCC[C@H]1C(=O)NC(C)(C)C(=O)N[C@@H](C)C(=O)NC(C)(C)C(=O)N[C@@H](C)C(=O)N[C@@H](CCC(N)=O)C(=O)NC(C)(C)C(=O)N[C@H](C(=O)NC(C)(C)C(=O)NCC(=O)N[C@@H](CC(C)C)C(=O)NC(C)(C)C(=O)N1CCC[C@H]1C(=O)N[C@H](C(=O)NC(C)(C)C(=O)NC(C)(C)C(=O)N[C@@H](CCC(N)=O)C(=O)N[C@@H](CCC(N)=O)C(=O)N[C@H](CO)Cc1ccccc1)C(C)C)C(C)C | 55.1% [4.25 µM]
C=C(C)[C@@H]1CC[C@]2(C(=O)NCCCN(CCC#N)CCC#N)CC[C@]3(C)[C@H](CC[C@@H]4[C@@]5(C)CCC(=O)C(C)(C)[C@@H]5CC[C@]43C)[C@@H]12 | 97.1%
O=C(CN1C(=O)S/C(=C\c2ccccc2)C1=O)Nc1ccc(C(=O)/C=C/c2cc3ccccc3nc2Cl)cc1 | 81%
N#Cc1c(-c2cccs2)cc(-c2cnccn2)nc1SCC(=O)NNC(=S)Nc1ccc(F)cc1 | 106%
CN1CCN(c2nc(-c3cnc4ccccc4n3)cc3ccccc23)CC1 | 89.9%
Cc1cc(O)c(=O)cc2c1C[C@H]1CC(C)(C)/C=C/C[C@]3(C)Oc4cc(=O)c(O)cc(C)c4C[C@H]3C[C@H](O)[C@@]1(C)O2 | 4.92% (active)
CC(C)=CCC[C@](C)(O)[C@H]1CC[C@]2(C)[C@@H]1CC[C@@H]1[C@@]3(C)CCC(NC(=O)c4ccccc4C(=O)O)C(C)(C)[C@@H]3CC[C@]12C (some centres not stated) | 100%
CN1CCN(c2ccc3c(C(N)=O)c(NC(=O)c4ccc(C(C)(C)C)cc4)sc3c2)CC1 | 79.8%
COc1ccc(-c2nc(SCC(C)C)nc(N/N=C\c3cccc([N+](=O)[O-])c3)c2C#N)cc1 | 52.7%
Cc1cc(F)cc(NS(=O)(=O)c2ccc(-c3cnc(C4CC4)o3)cc2)c1 | -5.64% (active)
C/C(=N\NC(=O)CSc1nc2sc3c(c2c(=O)n1-c1ccccc1)CCC(C)C3)c1ccc(Cl)cc1 (configuration not stated) | 40.9%
COc1ccc(NC(=O)[C@H](C)N)cc1C(=O)Nc1cccc(-c2cc(=O)c3c(OC)c(OC)c(OC)cc3o2)c1 | 64.6%
CC[C@H](C)[C@H]1NC(=O)[C@@H]([C@H](O)C(C)C)NC(=O)[C@@H](C)N(C)C(=O)[C@H](C)N(C)C(=O)[C@H](CC(C)C)NC(=O)[C@H](CC(C)C)N(C)C(=O)[C@H](C)N(C)C1=O | -4.82% (active)
IP(CCCSc1n(Cc2ccc3ccccc3c2)c(-c2ccccc2)c(-c2ccccc2)[n+]1Cc1ccc2ccccc2c1)(c1ccccc1)(c1ccccc1)c1ccccc1 | 31.8%
N/C(=N\OC(=O)CSc1nc2ccccc2s1)c1ccc(Cl)cc1 | 104%
CC(=O)NC(C)(C)C(=O)N[C@@H](C)C(=O)NC(C)(C)C(=O)N[C@@H](C)C(=O)NC(C)(C)C(=O)N[C@@H](C)C(=O)N[C@@H](CCC(N)=O)C(=O)NC(C)(C)C(=O)N[C@H](C(=O)NC(C)(C)C(=O)NCC(=O)N[C@@H](CC(C)C)C(=O)NC(C)(C)C(=O)N1CCC[C@H]1C(=O)N[C@H](C(=O)NC(C)(C)C(=O)NC(C)(C)C(=O)N[C@@H](CCC(N)=O)C(=O)N[C@@H](CCC(N)=O)C(=O)N[C@H](CO)CC1CCCCC1)C(C)C)C(C)C | 23.9% [5 µM]
CCOC(=O)C1=C(C)Nc2nnc(Nc3ccccc3)n2C1c1ccccc1 (configuration not stated) | 96.6%
COc1cc(OC)c(S(N)(=O)=O)cc1C(=O)/C=C/c1ccccc1 | 58.3%
CCOC(=O)/C(F)=C/C1CC1C1CCCCC1 (configuration not stated) | 103%
